Experimental findings from PubChem BioAssay (EPA / NIEHS) are described below.

Each structure is given as a SMILES string. Activity calls are given as the source filed them. How the source made its calls: active means hit-call score of the fitted dose curve at least 0.9, where 1 is the maximum; inactive means score below 0.9.

Test [1] in a line: BSK_hDFCGF_Proliferation: Cell Proliferation Assessment in the BioMAP Diversity Plus: hDFCGF Assay (AID 2283059).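 Further: curves fitted for both rise and fall of signal versus DMSO baseline.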 The following applies: primary human foreskin fibroblasts. An outline of the steps: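 Sub-confluent human foreskin fibroblast cultures receive test chemical […]. Relative cell number is quantified by sulforhodamine B staining (0.1%, after 10% TCA fixation) at 560 nm, with bidirectional fitting referenced to DMSO.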

Read-out in test [2]: Macrophage colony-stimulating factor (MCSF), CSF1 (gene 1435)
Put plainly: BSK_hDFCGF_MCSF: BioMAP Diversity Plus: hDFCGF Assay for Macrophage colony-stimulating factor (MCSF) Biomarker Activity (AID 2283060). Conditions: primary human foreskin fibroblasts; actives raise or lower the signal. An outline of the steps:
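Human foreskin primary fibroblasts were treated with test chemical for 24 h, and M-CSF was then measured by ELISA. Data were fitted bidirectionally against DMSO as the negative control and activity baseline.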

Read-out in test [3]: Monokine induced gamma interferon (MIG), CXCL9 (gene 4283)
Put plainly: BSK_hDFCGF_MIG: BioMAP Diversity Plus: hDFCGF Assay for Monokine induced gamma interferon (MIG) Biomarker Activity (AID 2283063). The following applies: primary human foreskin fibroblasts; actives raise or lower the signal. The method in brief: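 ELISA read-out of MIG from primary human dermal fibroblasts 24 h post-dosing. Gain or loss of signal fitted bidirectionally, DMSO as baseline.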

Read-out in test [4]: Matrix Metallopeptidase 1 (MMP1), MMP1 (gene 4312)
Put plainly: BSK_hDFCGF_MMP1: BioMAP Diversity Plus: hDFCGF Assay for Matrix Metallopeptidase 1 (MMP1) Biomarker Activity (AID 2283064). The following applies: primary human foreskin fibroblasts; actives raise or lower the signal. An outline of the steps: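 Primary human foreskin fibroblasts in the hDFCGF system were dosed with test chemical, and MMP1 was measured by ELISA 24 h later. Values come from bidirectional curve fitting against the DMSO baseline.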

Read-out in test [5]: Vascular cell adhesion molecule 1 (VCAM1), VCAM1 (gene 7412)
Put plainly: BSK_hDFCGF_VCAM1: BioMAP Diversity Plus: hDFCGF Assay for Vascular cell adhesion molecule 1 (VCAM1) Biomarker Activity (AID 2283065).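 On AC50: VCAM-1 protein level quantified by ELISA after 24 h chemical exposure.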 The following applies: primary human foreskin fibroblasts; actives raise or lower the signal. An outline of the steps:
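Primary human foreskin fibroblasts (hDFCGF system) were dosed with chemical and VCAM-1 was measured by ELISA 24 h later. Bidirectional curve fitting used DMSO as negative control and activity baseline.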

Read-out in test [6]: Plasminogen activator inhibitor-1 (PAI1), SERPINE1 (gene 5054)
Kind of test: BSK_hDFCGF_PAI1: BioMAP Diversity Plus: hDFCGF Assay for Plasminogen activator inhibitor-1 (PAI1) Biomarker Activity (AID 2283066). The following applies: primary human foreskin fibroblasts; actives raise or lower the signal. The method in brief:
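Human foreskin fibroblast primary cells, 24 h chemical exposure; PAI-1 measured by ELISA. Bidirectional fitting relative to DMSO; parallel cultures stained with SRB for total protein to flag overt cytotoxicity.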

Read-out in test [7]: Intercellular Adhesion Molecule 1 (ICAM1), ICAM1 (gene 3383)
Kind of test: BSK_KF3CT_ICAM1: BioMAP Diversity Plus: KF3CT Assay for Intercellular Adhesion Molecule 1 (ICAM1) Biomarker Activity (AID 2283067). Conditions: primary human keratinocytes with fibroblasts; actives raise or lower the signal. An outline of the steps:
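Human keratinocyte plus foreskin fibroblast primary co-culture was exposed to chemical for 24 h. ICAM-1 was then quantified by ELISA, and the data were fit bidirectionally against DMSO as the negative control and baseline.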

Read-out in test [8]: Interferon-gamma inducible Protein 10 (IP10), CXCL10 (gene 3627)
Kind of test: BSK_KF3CT_IP10: BioMAP Diversity Plus: KF3CT Assay for Interferon-gamma inducible Protein 10 (IP10) Biomarker Activity (AID 2283068). The following applies: primary human keratinocytes with fibroblasts; actives raise or lower the signal. The method in brief:
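ELISA read-out of IP-10 after 24 h chemical dosing of human skin primary co-culture (keratinocytes, foreskin fibroblasts). Gain or loss of signal relative to DMSO, bidirectional curve fit.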

Read-out in test [9]: TIMP metallopeptidase inhibitor 1 (TIMP1), TIMP1 (gene 7076)
Put plainly: BSK_hDFCGF_TIMP1: BioMAP Diversity Plus: hDFCGF Assay for TIMP metallopeptidase inhibitor 1 (TIMP1) Biomarker Activity (AID 2283062). The following applies: primary human foreskin fibroblasts; actives raise or lower the signal. The method in brief: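 Primary human foreskin fibroblasts in the hDFCGF system were dosed with compound for 24 h, then TIMP-1 was measured by ELISA. Activity was fitted bidirectionally relative to DMSO control; parallel SRB staining assessed cytotoxicity.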

`CCNP(=S)(OC)O/C(C)=C/C(=O)OC(C)C` (stereo not given): the result in test [1], in test [2], in [3], in test [4], in test [5] and in test [6] was inactive. Also, in test [7], the result was inactive. Besides, in test [8], the half-maximal activity concentration (AC50) is 0.148 µM (active).
Consider `COC(=O)N(C(=O)N1CO[C@@]2(C(=O)OC)Cc3cc(Cl)ccc3C2=N1)c1ccc(OC(F)(F)F)cc1`, for which the AC50 in [1] is 7.63 µM (active); in test [6] it was 5.54 µM (active); in [8], 13.3 µM (active). Besides, the outcome in test [2], in test [3], in test [4], in test [5] and in test [7] was inactive.
`CCCCOCN(C(=O)CCl)c1c(CC)cccc1CC`: the AC50 in test [1] is 15.2 µM (active); in test [2] it was 16.5 µM (active); in test [3] it was 33.3 µM (active); in test [4], 34.8 µM (active); in test [5], 16.9 µM (active); in [6], 20 µM (active). The half-maximal activity concentration (AC50) was 35.2 µM (active) in test [7] and 26.4 µM (active) in [8].
`CCCCC(C#N)(Cn1cncn1)c1ccc(Cl)cc1` (stereo not given): the outcome in test [1], in test [2], in test [3], in test [5] and in test [7] was inactive. For the same compound, the figures for the AC50 in [6] and in test [8] were 7.4 µM (active) and 0.148 µM (active), respectively.
Regarding `N#CN=C1SCCN1Cc1ccc(Cl)nc1`, the outcome in test [1], in [2], in [3], in [5], in [6] and in [7] was inactive. In test [8], the result was inactive.
Regarding `O=C1C2CC=CCC2C(=O)N1SC(Cl)(Cl)Cl` (stereo not given), the half-maximal activity concentration (AC50) in test [1] was 1.85 µM (active); in test [2], 6.29 µM (active); in test [3], 7.37 µM (active); in test [4] it was 10.7 µM (active); in test [5], 5.37 µM (active); in test [6], 7.58 µM (active). In addition, the half-maximal activity concentration (AC50) in test [7] was 9.86 µM (active); in [8], 10.3 µM (active).
As for `Nc1c(Cl)c(F)nc(OCC(=O)O)c1Cl`, the result in [1], in test [2], in test [3], in test [5], in [6] and in test [7] was inactive. In addition, the result in test [8] was inactive.
For `Cc1nc(N(C)C)nc(OC(=O)N(C)C)c1C`, the outcome in [1], in [2], in test [9], in test [3], in test [5] and in test [6] was inactive. The outcome in test [7] and in [8] was inactive.
Consider `COC(=O)c1c(C(F)F)nc(C(F)(F)F)c(C2=NCCS2)c1CC(C)C`, for which the result in test [1], in test [2], in [3], in test [5], in [6] and in test [7] was inactive. For the same compound, the AC50 in [8] is 21.8 µM (active).
`COC(=O)NC(=S)Nc1ccccc1NC(=S)NC(=O)OC`: in [1], the AC50 was 29.8 µM (active). In addition, the outcome in test [2], in [9], in test [3], in test [5], in test [6] and in test [7] was inactive. In addition, in [8], the result was inactive.
In the case of `CCOP(=S)(OCC)Oc1nc(Cl)n(C(C)C)n1`, the result in test [1], in [2], in test [3], in [5], in [6] and in test [7] was inactive. Besides, the result in [8] was inactive.
Take `CS(=O)(=O)c1cc(C(F)(F)F)ccc1C(=O)c1cnoc1C1CC1`: the outcome in [1], in test [2], in test [3], in test [5], in test [6] and in [7] was inactive. For the same compound, the result in test [8] was inactive.
For the compound `Clc1nc(Cl)nc(Nc2ccccc2Cl)n1`, the AC50 in [1] was 27.8 µM (active); in test [3], 29.1 µM (active); in test [5], 36.1 µM (active); in test [6] it was 27.2 µM (active). Moreover, the result in test [9], in test [4], in [7] and in [8] was inactive.
As to `COCc1cnc(C2=NC(C)(C(C)C)C(=O)N2)c(C(=O)O)c1` (stereo not given), the outcome in test [1], in test [2], in test [3], in test [5], in test [6] and in test [7] was inactive. The AC50 in [8] was 12.3 µM (active).
`CC1(C)CCC(=Cc2ccc(Cl)cc2)C1(O)Cn1cncn1` (stereo not given): the AC50 in [1] is 1.31 µM (active). In addition, the result in [2], in [3], in [5], in test [6], in [7] and in test [8] was inactive.
`Cc1cc(C)nc(Nc2ccccc2)n1`: the result in test [1], in test [2], in test [3], in test [5], in test [6] and in test [7] was inactive. Also, the result in [8] was inactive.
For `Clc1cccc(C(Cl)(Cl)Cl)n1`, the result in test [1], in test [2], in test [9], in [3], in test [4] and in test [5] was inactive. Moreover, the outcome in test [6], in test [7] and in [8] was inactive.
Regarding `CC(C)NC(=O)N1CC(=O)N(c2cc(Cl)cc(Cl)c2)C1=O`, the outcome in test [1], in test [2], in test [9], in test [3], in test [5] and in test [6] was inactive. Further, the outcome in test [7] and in test [8] was inactive.
In the case of `Cc1ccc(N=CN(C)C=Nc2ccc(C)cc2C)c(C)c1`, the AC50 in test [1] was 14 µM (active); in test [2], 15.2 µM (active); in test [3], 29.7 µM (active); in test [5] it was 15.8 µM (active); in test [6], 29.7 µM (active); in test [8], 32.7 µM (active). Also, the result in test [7] was inactive.
In the case of `COP(=S)(OC)Oc1ccc([N+](=O)[O-])c(C)c1`, the half-maximal activity concentration (AC50) in test [1] is 24.2 µM (active); in [2], 13.2 µM (active); in test [5], 9.37 µM (active). The result in test [3], in test [6], in [7] and in test [8] was inactive.

What is called AC50 is the concentration at which the activity in the assay is half-maximal.
